Data as given in the antibiotic and cytotoxicity screens of Wong et al. (2023).
In all, about 39,000 compounds went through this assay and about 1,500 (3.8%) were called active. For the sample, actives were picked, then their nearest neighbours and some compounds at random.

tested on: HSkMC (human skeletal muscle cells); test: cytotoxicity call (relative viability < 0.9); conditions: 10 µM

| Structure (SMILES) | cytotoxicity call |
| --- | --- |
| COc1cc2c(cc1OC)CN(C[C@H]1C[C@H](c3ccccc3)O[C@H](c3ccc(NC(=O)CCCCCCC(=O)NO)cc3)O1)CC2 | active |
| O=C(O)/C=C\C(=O)Nc1cccc(C(=O)O)c1 | inactive |
| C[C@H]1CN([C@@H](C)CO)C(=O)c2cc(C#CCN(C)C)cnc2O[C@@H]1CN(C)C(=O)c1cnccn1 | inactive |
| N#Cc1cc(F)cc(Oc2ccc(S(=O)(=O)C(F)F)c3c2CC(F)(F)[C@@H]3O)c1.N#Cc1cc(F)cc(Oc2ccc(S(=O)(=O)C(F)F)c3c2CC(F)(F)[C@H]3O)c1 | inactive |
| O=C(Cn1cc(COc2ccc3ccccc3c2)nn1)NS(=O)(=O)c1ccccc1OC(F)(F)F | inactive |
| Cc1ccc(S(=O)(=O)Nc2ccc3c(c2)C(=O)N([C@@H](C)CO)C[C@@H](C)[C@@H](CN(C)Cc2ccc(Cl)c(Cl)c2)O3)cc1 | active |
| C[C@@H]1CN([C@@H](C)CO)C(=O)c2cc(NS(=O)(=O)c3ccccc3)ccc2O[C@@H](C)CCCCO[C@@H]1CN(C)C(=O)Nc1ccc(C(F)(F)F)cc1 | active |
| COc1ccc2c3c([nH]c2c1)[C@@H](CO)N(C[C@]13CCN(CC1)Cc1ccccc1OC)C(=O)Nc1ccc(cc1)F | inactive |
| C[C@H]1CN([C@@H](C)CO)C(=O)c2cccc(NS(=O)(=O)c3ccc(Cl)cc3)c2O[C@@H]1CN(C)Cc1ccc(-c2ccccc2)cc1 | inactive |
| CC(C)C(=O)NCc1nnnn1-c1ccccc1 | inactive |
| C[C@@H]1CN([C@@H](C)CO)C(=O)c2cc(C#Cc3ccccn3)cnc2O[C@H]1CN(C)C(=O)CCN1CCCCC1 | inactive |
| COc1ccc2c3c(n(c2c1)C)[C@H](CO)N(C[C@]13CCN(CC1)C(=O)CN1CCOCC1)C(=O)Nc1ccc(cc1)F | inactive |
| C[C@@H]1CN([C@@H](C)CO)C(=O)c2cc(NC(=O)NC3CCCCC3)ccc2O[C@@H](C)CCCCO[C@H]1CN(C)Cc1ccc(Cl)c(Cl)c1 | inactive |
| C[C@@H]1CN([C@H](C)CO)C(=O)CCCn2nncc2CO[C@@H]1CN(C)S(=O)(=O)c1ccc(-n2cccn2)cc1 | inactive |
| CCN(CC)c1ccnc([C@H]2COCCN2)n1 | inactive |
| CC(C)(C)C1CCC(OC[C@@H](O)CN2CCC(CN3C(=O)c4cccc5cccc(c45)C3=O)CC2)CC1 (stereo not given in full) | active |
| C[C@H]1CN([C@@H](C)CO)C(=O)c2c(c3ccccc3n2C)-c2ccccc2CO[C@H]1CN(C)C(=O)Nc1cccc(C(F)(F)F)c1 | inactive |
| C[C@@H]1CN([C@@H](C)CO)C(=O)c2cc(NS(=O)(=O)c3ccc(F)cc3)ccc2O[C@@H]1CN(C)CC1CC1 | inactive |
| C[C@H](CO)N1C[C@H](C)[C@H](CN(C)CC2CCCCC2)OCCCC[C@H](C)Oc2ccc(NC(=O)Nc3ccc(F)cc3)cc2C1=O | active |
| Cc1ccc(S(=O)(=O)Nc2cccc3c2O[C@H](CN(C)C(=O)Nc2cccc4ccccc24)[C@@H](C)CN([C@H](C)CO)C3=O)cc1 | inactive |
| COc1ccc(CN(C)C[C@@H]2OCCCC[C@H](C)Oc3ccc(NC(=O)Nc4cccc5ccccc45)cc3C(=O)N([C@H](C)CO)C[C@H]2C)cc1 | active |
| COc1ccc(S(=O)(=O)N(C)C[C@@H]2Oc3cc(C#CC4CC4)ccc3S(=O)(=O)N([C@@H](C)CO)C[C@@H]2C)cc1 | inactive |

| Structure (SMILES) | cytotoxicity call |
| --- | --- |
| COc1ccc(CN(C)C[C@@H]2OCCCC[C@H](C)Oc3ccc(NC(=O)Nc4ccc(F)cc4)cc3C(=O)N([C@H](C)CO)C[C@@H]2C)cc1 | inactive |
| C[C@@H]1CN([C@H](C)CO)S(=O)(=O)c2ccc(C#Cc3ccccc3)cc2O[C@@H]1CN(C)S(=O)(=O)c1ccccc1F | inactive |
| C[C@@H]1CN([C@H](C)CO)C(=O)Cc2cc(NC(=O)C3CCCCC3)ccc2O[C@@H]1CN(C)Cc1ccc(-c2ccccc2)cc1 | active |
| C[C@@H]1CN([C@@H](C)CO)C(=O)c2cc(NC(=O)Nc3cccc4ccccc34)ccc2O[C@H]1CN(C)C(=O)Nc1cccc2ccccc12 | inactive |
| C[C@@H]1CCCCO[C@H](CN(C)CC2CCCCC2)[C@H](C)CN([C@@H](C)CO)C(=O)c2cc(NC(=O)Nc3ccc(C(F)(F)F)cc3)ccc2O1 | active |
| C[C@H](CO)N1C[C@H](C)[C@@H](CN(C)C(=O)Cc2ccccc2)OCCCC[C@H](C)Oc2ccc(NC(=O)Nc3ccc(C(F)(F)F)cc3)cc2C1=O | inactive |
| C=CCOC(=O)[C@H]1[C@@H]2C(=O)O[C@@H](c3ccccc3)[C@@H](c3ccccc3)N2[C@@H](c2ccc(OCCOC(=O)[C@H]3C[C@H]4C(=O)NCC(=O)N4[C@H]3c3ccc(O)cc3)cc2)[C@]12C(=O)Nc1ccc(I)cc12 | inactive |
| COc1ccc([Si](C)(C)[C@@H]2[C@@H](CCO)O[C@]3(C(=O)N(Cc4ccc(N(C=O)c5ccccc5)cc4)c4ccccc43)[C@H]2C)cc1 | inactive |
| Cc1noc(C)c1S(=O)(=O)N(C)C[C@H]1Oc2ccc(NC(=O)Cc3ccccc3)cc2CC(=O)N([C@H](C)CO)C[C@H]1C | inactive |
| C[C@H](CO)N1C[C@H](C)[C@@H](CN(C)C(=O)Nc2ccc(F)cc2)Oc2c(NC(=O)Nc3cccc4ccccc34)cccc2C1=O | inactive |
| C[C@H](CO)N1C[C@H](C)[C@H](CN(C)C(=O)C2CC2)Oc2ncc(-c3ccc(C(=O)N(C)C)cc3)cc2C1=O | inactive |
| C[C@@H]1CCCCO[C@@H](CN(C)C(=O)Nc2ccccc2)[C@@H](C)CN([C@H](C)CO)C(=O)c2cc(NC(=O)Nc3ccc4c(c3)OCO4)ccc2O1 | inactive |
| CCCN1C[C@H](C(=O)O)CCC1=O | inactive |
| Cc1ccc(S(=O)(=O)Nc2ccc3c(c2)C(=O)N([C@H](C)CO)C[C@@H](C)[C@@H](CN(C)C(=O)C2CCCCC2)OCCCC[C@H](C)O3)cc1 | inactive |
| C[C@@H]1CN([C@@H](C)CO)C(=O)c2c(c3ccccc3n2C)-c2ccccc2CO[C@H]1CN(C)Cc1cccc(C(F)(F)F)c1 | inactive |
| CCOC(=O)c1c(CNCCN(CC)CC)n(-c2ccccc2)c2cc(Br)c(OC)cc12 | inactive |
| C[C@H]1CN([C@@H](C)CO)C(=O)Cc2cc(NS(=O)(=O)c3ccc(F)cc3)ccc2O[C@H]1CN(C)Cc1ccc(-c2ccccc2)cc1 | active |
| CO[C@H]1CN(C)C(=O)c2cc(NC(=O)NC3CCCCC3)ccc2OC[C@H](C)N(CCc2ccccc2)C[C@@H]1C | inactive |
| C[C@@H]1CN([C@H](C)CO)C(=O)c2cccc(NC(=O)Nc3ccc(C(F)(F)F)cc3)c2O[C@@H]1CN(C)Cc1ccccc1 | inactive |
| Cc1ccc(S(=O)(=O)N(C)C[C@H]2Oc3ccc(NC(=O)CCN4CCOCC4)cc3C(=O)N([C@H](C)CO)C[C@@H]2C)cc1 | inactive |
| C[C@@H]1CCCCO[C@@H](CN(C)Cc2ccc(C(F)(F)F)cc2)[C@H](C)CN([C@@H](C)CO)C(=O)c2cc(NC(=O)Nc3cccc4ccccc34)ccc2O1 | inactive |
| COCCn1cc2c(n1)[C@H](CNC(=O)COC)OCC2 | inactive |

| Structure (SMILES) | cytotoxicity call |
| --- | --- |
| C[C@@H]1CCCCO[C@H](CN(C)CC2CCCCC2)[C@@H](C)CN([C@H](C)CO)C(=O)c2cc(NC(=O)Nc3cccc4ccccc34)ccc2O1 | active |
| COc1c(O)cc2oc3cc(O)c(CC=C(C)C)c(O)c3c(=O)c2c1CC=C(C)C [alpha-MANGOSTIN ] | active |
| C[C@H]1CN([C@@H](C)CO)C(=O)Cc2cc(NS(=O)(=O)c3ccc(Cl)cc3)ccc2O[C@H]1CN(C)Cc1ccc(C(F)(F)F)cc1 | active |
| C[C@@H]1CCCCO[C@H](CN(C)Cc2ccncc2)[C@@H](C)CN([C@H](C)CO)C(=O)c2cc(NS(C)(=O)=O)ccc2O1 | inactive |
| COc1ccc(NC(=O)Nc2ccc3c(c2)C(=O)N([C@H](C)CO)C[C@H](C)[C@@H](CN(C)Cc2ccc(-c4ccccc4)cc2)O3)cc1 | inactive |
| C[C@H]1CCCCO[C@H](CN(C)Cc2ccncc2)[C@@H](C)CN([C@@H](C)CO)C(=O)c2cc(NC(=O)CCC(F)(F)F)ccc2O1 | inactive |
| Cc1ccc(S(=O)(=O)Nc2ccc3c(c2)C(=O)N([C@H](C)CO)C[C@@H](C)[C@@H](CN(C)Cc2ccc(C(F)(F)F)cc2)OCCCC[C@@H](C)O3)cc1 | inactive |
| C[C@H]1CN([C@@H](C)CO)C(=O)Cc2cc(NS(=O)(=O)c3cccs3)ccc2O[C@@H]1CN(C)Cc1ccncc1 | inactive |
| CC(C)[Si](C#CCCCC#N)(O[C@H](c1ccccc1)c1cn(Cc2cccc(Cl)c2)nn1)C(C)C | inactive |
| Cc1cc(C)c(N(Cc2ccccc2)S(=O)(=O)c2ccc(OCCNC(=O)c3cc4ccccc4o3)cc2)c(C(=O)NO)c1 | active |
| NC[C@](O)(c1cccs1)C1CC1 | inactive |
| C[C@H](CO)N1C[C@H](C)[C@H](CN(C)Cc2ccc(C(F)(F)F)cc2)Oc2ccc(NC(=O)Nc3ccc4c(c3)OCO4)cc2C1=O | inactive |
| CCO[C@H]1OC(C(=O)N2CCN(Cc3ccccc3)CC2)=C[C@@H](C)[C@@H]1CCCOC(=O)NCCCCCC(=O)NO | inactive |
| COc1ccc(S(=O)(=O)N(C)C[C@H]2OCc3cn(nn3)CCCC(=O)N([C@@H](C)CO)C[C@H]2C)cc1 | inactive |
| C[C@@H]1CN([C@H](C)CO)C(=O)Cc2cc(NC(=O)CCC(F)(F)F)ccc2O[C@H]1CN(C)Cc1ccc(Cl)c(Cl)c1 | inactive |
| C[C@H](CO)N1C[C@H](C)[C@@H](CN(C)Cc2ccc(C(F)(F)F)cc2)Oc2ccc(NC(=O)CCC(F)(F)F)cc2C1=O | inactive |
| O=C(C[C@H]1CC[C@H]2[C@@H](COC[C@@H](O)CN2C(=O)c2ccccc2F)O1)N1CCN(c2ccccc2)CC1 | inactive |
| C[C@@H]1CN([C@H](C)CO)C(=O)c2cc(NC(=O)Nc3cccc4ccccc34)ccc2O[C@@H]1CN(C)C(=O)Nc1cccc2ccccc12 | active |
| C[C@@H]1CCCCO[C@H](CN(C)S(C)(=O)=O)[C@@H](C)CN([C@H](C)CO)C(=O)c2cc(NS(=O)(=O)c3ccc(F)cc3)ccc2O1 | inactive |
| CCCn1c(=O)[nH]c2nc(-c3ccc(S(=O)(=O)N4CCN(c5ccc(Cl)cc5)CC4)cc3)[nH]c2c1=O | active |
| O=c1[nH]cc(/N=C/c2ccncc2)c(=O)[nH]1 | inactive |
